The record followed here is PubChem BioAssay (NCI).

The panel holds about 79,000 compounds, 15% with a hit somewhere; the sample as a whole holds those more often. Unmarked numbers belong to inactive results. Activity calls are given as the source filed them. Cut-off read from the data, not from the text of the source: active = growth inhibition above about 70%; inactive = the rest.

Assay [1] can be described thus: NCI Yeast Anticancer Drug Screen. Data for the rad50 strain (AID 155).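 Note: 0% = growth of vehicle-only cultures of the same strain.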 The following applies: S. cerevisiae rad50 strain growth inhibition; at 50.0 µM; stronger effect = higher value. The method, boiled down:
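Growth of the mutant yeast was measured after compound exposure and referenced to vehicle-treated cultures.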

The nature of assay [2]: NCI Yeast Anticancer Drug Screen. Data for the mec2-1 strain (AID 157). The following applies: S. cerevisiae mec2-1 strain, at 50.0 µM, stronger effect = higher value. The gist of the method:
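Test agents were screened against the mec2-1 yeast strain, with defined DNA repair or cell cycle alteration. Growth was scored as inhibition against vehicle-only controls.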

A short description of assay [3]: NCI Yeast Anticancer Drug Screen. Data for the sgs1 mgt1 strain (AID 161).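 Note: 0% = growth of cultures given vehicle only.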 The following applies: S. cerevisiae sgs1 mgt1 strain, at 50.0 µM, stronger effect = higher value. The method, boiled down:
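Test agents were incubated with a DNA-repair-mutant yeast strain. Growth was then read and compared against vehicle-treated controls.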

A short description of assay [4]: NCI Yeast Anticancer Drug Screen. Data for the cln2 rad14 strain (AID 165).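 Note: 0% = growth equal to vehicle treated cultures.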 The following applies: S. cerevisiae cln2 rad14 strain, at 50.0 µM, stronger effect = higher value. The gist of the method:
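Growth of compound-exposed yeast (cln2 rad14 genotype) measured and expressed as inhibition relative to vehicle.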

A short description of assay [5]: NCI Yeast Anticancer Drug Screen. Data for the bub3 strain (AID 167). The following applies: S. cerevisiae bub3 mutant strain, at 50.0 µM, stronger effect = higher value. The gist of the method: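 Whole-cell yeast assay. The mutant strain was incubated with compounds, and growth inhibition was determined by comparison with vehicle-treated cells.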
The nature of assay [6]: NCI Yeast Anticancer Drug Screen. Data for the mlh1 rad18 strain (AID 175). The following applies: S. cerevisiae mlh1 rad18 strain growth inhibition; at 50.0 µM; stronger effect = higher value. The gist of the method: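 In this whole-cell yeast screen, a strain with altered DNA damage repair is challenged with compound, and its growth is measured against matched vehicle-treated controls.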

`NCCSCCC(=O)O`: the growth inhibition in assay [1] is -0.25%; in assay [2], -12.1%; in assay [3], -36.9%; in assay [4], 7.3%; in assay [5], -28.4%; in assay [6], -22.6%.
Take `Nc1ccc(C(=O)Nc2ccc3c(O)cc(S(=O)(=O)O)cc3c2)cc1`: the growth inhibition in assay [1] was 23.2%; in assay [2] it was 5.55%; in assay [3] it was 2.65%; in assay [4], -6.5%; in assay [5], -10.5%; in assay [6] it was 8.6%.
As to `O=[N+]([O-])c1ccc(N/N=C/C2CCCCCC2)c([N+](=O)[O-])c1`, the growth inhibition in assay [1] was 11.4%; in assay [2], 13.6%; in assay [3] it was -0.75%; in assay [4], -147%; in assay [5], -14.7%; in assay [6] it was 4%.
Turning to `CCCCCCC(=O)/C=C/c1cccc(OCc2ccccc2)c1`, the growth inhibition in assay [1] was 32%; in assay [2], 3.8%; in assay [3] it was 13.3%; in assay [4], 13.6%; in assay [5] it was 18.4%; in assay [6], 13.7%.
As for `Cc1cccc(-n2cccc2)c1`, the growth inhibition was -1.6% in assay [1]; -13.8% in assay [2]; 4.8% in assay [3]; -10.7% in assay [4]; -16.3% in assay [5]; 4.75% in assay [6].
With `COC(=O)C(=O)C(/C=N/C(=S)Nc1ccc(S(=O)(=O)Nc2nccs2)cc1)=C(\O)c1c(C)[nH]c2ccccc12`, the growth inhibition in assay [1] is 39.1%; in assay [2], 23.8%; in assay [3], 35%; in assay [4] it was 5.2%; in assay [5] it was 35.9%; in assay [6] it was 29.8%.
On to `CSc1nc(N(C)C)c2[nH]c(C)nc2n1`, for which the growth inhibition is 7.2% in assay [1]; 9.5% in assay [2]; -6.55% in assay [3]; 36.6% in assay [4]; 10.6% in assay [5]; 31.6% in assay [6].
Regarding `Cc1ccccc1-n1c(SCC(=O)NC(=O)Nc2cccc(Cl)c2)nc2c(Br)cc(Br)cc2c1=O`, the growth inhibition in assay [1] was -22.9%; in assay [2] it was -5.5%; in assay [3], 0.1%; in assay [4], -16.1%; in assay [5], -12.6%; in assay [6] it was -2.75%.
On to `COc1ccc(CCNC(=S)NCCc2ccc(OC)cc2)cc1`, for which the growth inhibition in assay [1] was 11.8%; in assay [2], 12.8%; in assay [3], -1.4%; in assay [4], -28%; in assay [5], -7.25%; in assay [6], -21%.
For the molecule `COC(=O)c1nc(=S)[nH]c(C(=O)OC)c1C(=O)c1ccccc1`, the growth inhibition in assay [1] is -25.9%; in assay [2], -12.9%; in assay [3], -27.4%; in assay [4] it was 36%; in assay [5], -25.4%; in assay [6] it was -16.4%.
As to `CC1OS(=O)OC1C` (stereo unspecified), the growth inhibition in assay [1] is -20.9%; in assay [2] it was -23.6%; in assay [3], -2.4%; in assay [4], -21.7%; in assay [5], -8.45%; in assay [6], -0.4%.
On to `COc1cc2c(cc1Cc1cc(OC)c(OC)c(OC)c1)OCO2`, for which the growth inhibition in assay [1] was 4.35%; in assay [2], -17.2%; in assay [3] it was 9.55%; in assay [4], -3.15%; in assay [5], 28.9%; in assay [6], 24.4%.
For the molecule `CCOC(=O)[C@H]1Nc2ccc(C)cc2C2c3ccccc3CC21` (stereo partly specified), the growth inhibition in assay [1] was -1.5%; in assay [2] it was -28.2%; in assay [3] it was 3.45%; in assay [4], -1.7%; in assay [5], -23.3%; in assay [6], -22.8%.
For `Nc1ccc(C(=O)Nc2ccc3c(ccc4ccccc43)c2)cc1`, the growth inhibition in assay [1] was -5.8%; in assay [2], 2.35%; in assay [3], 13.8%; in assay [4], 1.75%; in assay [5], -12.9%; in assay [6], 2.35%.
Consider `CCNCc1ccccc1`, for which the growth inhibition in assay [1] is -18.2%; in assay [2] it was -0.25%; in assay [3] it was -22.1%; in assay [4] it was -66.5%; in assay [5] it was -10.9%; in assay [6], -18.8%.
For the molecule `O=C(NNc1c(F)c(F)c(C(F)(F)F)c(F)c1F)c1ccccc1`, the growth inhibition in assay [1] is 3.55%; in assay [2] it was -19.1%; in assay [3], -10.9%; in assay [4], -64.3%; in assay [5] it was -14.8%; in assay [6], -19.1%.
`COc1cc2nccnc2c(N)c1OC`: the growth inhibition was 14.6% in assay [1]; 7.65% in assay [2]; 7.75% in assay [3]; -1.7% in assay [4]; -0.95% in assay [5]; 19.9% in assay [6].
As to `Cc1ccc(C(=O)NCCN2CCCC2)c([N+](=O)[O-])c1OCc1ccccc1`, the growth inhibition in assay [1] was 6.15%; in assay [2] it was -20%; in assay [3] it was 4.8%; in assay [4], -22.9%; in assay [5], -4.85%; in assay [6], -5.8%.
Take `COC(=O)c1nc(=S)[nH]c(C(=O)OC)c1C(=O)/C=C/c1ccccc1`: the growth inhibition in assay [1] was 0.1%; in assay [2], -1.7%; in assay [3], 8.05%; in assay [4], -14.2%; in assay [5], -1.75%; in assay [6], 11.8%.
`Cc1ccc(OCC(=O)C2CSc3ccc(Cl)cc32)cc1` (stereo unspecified): the growth inhibition in assay [1] is 67.8%; in assay [2], 33%; in assay [3], 26.4%; in assay [4], 70.6% (active); in assay [5], 75.7% (active); in assay [6], 73.5% (active).
Take `Cc1cc(Cl)nc(Nc2ccccc2)n1`: the growth inhibition is 13.1% in assay [1]; -2.5% in assay [2]; 3.8% in assay [3]; -1.8% in assay [4]; 9.25% in assay [5]; 13.7% in assay [6].
